The values that follow come from ChEMBL document CHEMBL1961873, “Compounds: GSK PKIS; Assays: Nanosyn kinase panel” (2012).

Assay [1] deals with Sphingosine kinase 1 (Homo sapiens) (UniProt Q9NYA1). Conditions: at 1 µM.
Assay [2] addresses T1, Sphingosine kinase 2 (Homo sapiens) (UniProt Q9NRA0).
T1 sequence (whole entry): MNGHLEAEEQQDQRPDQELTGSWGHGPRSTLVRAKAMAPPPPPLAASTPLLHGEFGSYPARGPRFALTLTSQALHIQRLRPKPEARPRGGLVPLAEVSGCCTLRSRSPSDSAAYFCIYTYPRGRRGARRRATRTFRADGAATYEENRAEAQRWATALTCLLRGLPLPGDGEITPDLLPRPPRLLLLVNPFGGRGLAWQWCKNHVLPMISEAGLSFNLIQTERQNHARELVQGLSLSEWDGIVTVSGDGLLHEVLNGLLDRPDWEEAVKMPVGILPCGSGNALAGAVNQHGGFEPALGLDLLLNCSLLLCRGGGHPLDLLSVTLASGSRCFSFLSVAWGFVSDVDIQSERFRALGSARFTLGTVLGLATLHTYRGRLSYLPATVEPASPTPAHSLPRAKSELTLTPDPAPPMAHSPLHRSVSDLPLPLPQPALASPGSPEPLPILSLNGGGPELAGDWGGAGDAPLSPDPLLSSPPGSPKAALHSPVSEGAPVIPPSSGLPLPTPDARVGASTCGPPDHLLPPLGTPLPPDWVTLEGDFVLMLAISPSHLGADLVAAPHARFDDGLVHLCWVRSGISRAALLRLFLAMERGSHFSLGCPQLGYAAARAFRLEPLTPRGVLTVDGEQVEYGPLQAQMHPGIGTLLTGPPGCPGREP
Conditions: at 0.1 µM.

Assay [3] has as its target T1, Sphingosine kinase 2 (Homo sapiens). The settings on record: at 1 µM.
Assay [4] deals with Casein kinase II subunit alpha (Homo sapiens) (UniProt P68400). The settings on record: at 0.1 µM.
Chain of Casein kinase II subunit alpha (Homo sapiens) (P68400 whole entry, looked up): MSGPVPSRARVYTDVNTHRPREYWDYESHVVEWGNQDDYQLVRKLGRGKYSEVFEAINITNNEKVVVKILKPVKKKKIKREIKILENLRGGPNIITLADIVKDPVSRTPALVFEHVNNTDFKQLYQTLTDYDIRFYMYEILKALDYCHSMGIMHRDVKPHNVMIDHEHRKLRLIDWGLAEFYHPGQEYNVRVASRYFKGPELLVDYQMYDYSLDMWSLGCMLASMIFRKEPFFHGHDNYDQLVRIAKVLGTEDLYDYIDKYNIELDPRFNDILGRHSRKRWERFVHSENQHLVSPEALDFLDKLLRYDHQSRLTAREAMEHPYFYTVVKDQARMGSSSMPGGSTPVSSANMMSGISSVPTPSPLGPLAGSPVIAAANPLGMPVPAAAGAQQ
Assay [5] has the same target. The settings on record: at 1 µM.
Assay [6] addresses T2, Inhibitor of nuclear factor kappa-B kinase subunit alpha (Homo sapiens) (UniProt O15111).
T2 sequence (whole entry): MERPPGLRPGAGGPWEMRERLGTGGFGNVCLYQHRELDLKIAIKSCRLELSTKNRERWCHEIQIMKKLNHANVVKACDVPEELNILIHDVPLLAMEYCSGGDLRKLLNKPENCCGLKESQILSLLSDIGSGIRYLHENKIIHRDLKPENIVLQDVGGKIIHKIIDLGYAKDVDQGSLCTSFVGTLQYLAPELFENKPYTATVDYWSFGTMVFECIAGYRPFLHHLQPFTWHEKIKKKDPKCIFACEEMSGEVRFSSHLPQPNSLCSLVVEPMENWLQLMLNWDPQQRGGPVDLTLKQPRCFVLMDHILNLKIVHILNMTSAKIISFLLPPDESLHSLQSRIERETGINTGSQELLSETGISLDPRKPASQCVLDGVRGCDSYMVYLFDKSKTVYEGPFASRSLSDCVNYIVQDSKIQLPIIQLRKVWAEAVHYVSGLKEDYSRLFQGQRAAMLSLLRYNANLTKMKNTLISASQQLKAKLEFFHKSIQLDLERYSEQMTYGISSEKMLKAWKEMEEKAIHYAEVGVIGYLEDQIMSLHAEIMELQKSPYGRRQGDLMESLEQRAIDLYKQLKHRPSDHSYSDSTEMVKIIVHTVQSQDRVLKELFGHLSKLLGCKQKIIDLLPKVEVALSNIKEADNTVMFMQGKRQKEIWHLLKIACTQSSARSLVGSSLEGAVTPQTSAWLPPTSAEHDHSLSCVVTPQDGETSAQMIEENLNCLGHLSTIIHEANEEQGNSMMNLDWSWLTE
Conditions: at 0.1 µM.

For assay [7], the target named is T2, Inhibitor of nuclear factor kappa-B kinase subunit alpha (Homo sapiens). The settings on record: at 1 µM.
Assay [8] deals with T3, Inhibitor of nuclear factor kappa-B kinase subunit beta (Homo sapiens) (UniProt O14920).
T3 sequence (whole entry): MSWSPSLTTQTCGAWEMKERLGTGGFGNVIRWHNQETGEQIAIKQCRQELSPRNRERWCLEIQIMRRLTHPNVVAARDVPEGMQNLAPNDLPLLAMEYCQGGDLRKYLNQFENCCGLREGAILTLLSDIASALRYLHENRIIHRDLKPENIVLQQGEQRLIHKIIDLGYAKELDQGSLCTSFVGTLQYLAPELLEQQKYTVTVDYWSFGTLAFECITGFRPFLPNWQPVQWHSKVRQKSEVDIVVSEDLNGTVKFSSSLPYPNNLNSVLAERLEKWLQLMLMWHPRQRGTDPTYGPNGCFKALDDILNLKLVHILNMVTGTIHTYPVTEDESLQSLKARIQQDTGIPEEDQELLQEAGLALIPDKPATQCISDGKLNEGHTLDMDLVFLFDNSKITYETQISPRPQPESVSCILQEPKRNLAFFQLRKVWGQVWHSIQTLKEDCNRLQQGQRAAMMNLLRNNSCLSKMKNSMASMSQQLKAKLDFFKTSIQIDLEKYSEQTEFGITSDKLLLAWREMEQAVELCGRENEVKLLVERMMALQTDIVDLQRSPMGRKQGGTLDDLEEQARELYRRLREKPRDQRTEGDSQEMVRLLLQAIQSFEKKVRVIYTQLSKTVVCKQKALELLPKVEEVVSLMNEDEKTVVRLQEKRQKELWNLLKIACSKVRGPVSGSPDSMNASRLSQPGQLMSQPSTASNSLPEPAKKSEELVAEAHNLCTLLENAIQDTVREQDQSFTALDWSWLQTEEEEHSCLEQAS
The settings on record: at 0.1 µM.

The target of assay [9] is T3, Inhibitor of nuclear factor kappa-B kinase subunit beta (Homo sapiens). Conditions: at 1 µM.
In assay [10] the target is T4, Inhibitor of nuclear factor kappa-B kinase subunit epsilon (Homo sapiens) (UniProt Q14164).
T4 sequence (whole entry): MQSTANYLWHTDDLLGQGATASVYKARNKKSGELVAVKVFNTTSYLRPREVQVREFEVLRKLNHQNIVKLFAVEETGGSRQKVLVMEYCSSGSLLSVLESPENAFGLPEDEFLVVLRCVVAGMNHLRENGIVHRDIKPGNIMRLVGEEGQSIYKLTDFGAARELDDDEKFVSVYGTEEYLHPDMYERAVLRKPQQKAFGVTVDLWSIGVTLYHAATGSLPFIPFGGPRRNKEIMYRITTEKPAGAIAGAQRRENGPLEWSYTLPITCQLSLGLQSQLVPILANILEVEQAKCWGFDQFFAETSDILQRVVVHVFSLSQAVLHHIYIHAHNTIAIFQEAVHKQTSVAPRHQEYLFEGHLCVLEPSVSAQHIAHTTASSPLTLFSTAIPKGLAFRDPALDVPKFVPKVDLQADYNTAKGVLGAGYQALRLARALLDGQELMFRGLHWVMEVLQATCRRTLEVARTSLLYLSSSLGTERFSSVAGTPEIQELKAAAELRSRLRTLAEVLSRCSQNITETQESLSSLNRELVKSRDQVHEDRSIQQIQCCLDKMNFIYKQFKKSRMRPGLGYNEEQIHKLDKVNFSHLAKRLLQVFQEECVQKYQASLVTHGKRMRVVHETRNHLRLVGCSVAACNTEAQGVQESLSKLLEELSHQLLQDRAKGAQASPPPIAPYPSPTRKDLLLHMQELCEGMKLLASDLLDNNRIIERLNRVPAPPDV
Conditions: at 0.1 µM.

The target of assay [11] is T4, Inhibitor of nuclear factor kappa-B kinase subunit epsilon (Homo sapiens). Conditions: at 1 µM.
Assay [12] addresses T5, Serine/threonine-protein kinase Nek1 (Homo sapiens) (UniProt Q96PY6).
T5 sequence (whole entry): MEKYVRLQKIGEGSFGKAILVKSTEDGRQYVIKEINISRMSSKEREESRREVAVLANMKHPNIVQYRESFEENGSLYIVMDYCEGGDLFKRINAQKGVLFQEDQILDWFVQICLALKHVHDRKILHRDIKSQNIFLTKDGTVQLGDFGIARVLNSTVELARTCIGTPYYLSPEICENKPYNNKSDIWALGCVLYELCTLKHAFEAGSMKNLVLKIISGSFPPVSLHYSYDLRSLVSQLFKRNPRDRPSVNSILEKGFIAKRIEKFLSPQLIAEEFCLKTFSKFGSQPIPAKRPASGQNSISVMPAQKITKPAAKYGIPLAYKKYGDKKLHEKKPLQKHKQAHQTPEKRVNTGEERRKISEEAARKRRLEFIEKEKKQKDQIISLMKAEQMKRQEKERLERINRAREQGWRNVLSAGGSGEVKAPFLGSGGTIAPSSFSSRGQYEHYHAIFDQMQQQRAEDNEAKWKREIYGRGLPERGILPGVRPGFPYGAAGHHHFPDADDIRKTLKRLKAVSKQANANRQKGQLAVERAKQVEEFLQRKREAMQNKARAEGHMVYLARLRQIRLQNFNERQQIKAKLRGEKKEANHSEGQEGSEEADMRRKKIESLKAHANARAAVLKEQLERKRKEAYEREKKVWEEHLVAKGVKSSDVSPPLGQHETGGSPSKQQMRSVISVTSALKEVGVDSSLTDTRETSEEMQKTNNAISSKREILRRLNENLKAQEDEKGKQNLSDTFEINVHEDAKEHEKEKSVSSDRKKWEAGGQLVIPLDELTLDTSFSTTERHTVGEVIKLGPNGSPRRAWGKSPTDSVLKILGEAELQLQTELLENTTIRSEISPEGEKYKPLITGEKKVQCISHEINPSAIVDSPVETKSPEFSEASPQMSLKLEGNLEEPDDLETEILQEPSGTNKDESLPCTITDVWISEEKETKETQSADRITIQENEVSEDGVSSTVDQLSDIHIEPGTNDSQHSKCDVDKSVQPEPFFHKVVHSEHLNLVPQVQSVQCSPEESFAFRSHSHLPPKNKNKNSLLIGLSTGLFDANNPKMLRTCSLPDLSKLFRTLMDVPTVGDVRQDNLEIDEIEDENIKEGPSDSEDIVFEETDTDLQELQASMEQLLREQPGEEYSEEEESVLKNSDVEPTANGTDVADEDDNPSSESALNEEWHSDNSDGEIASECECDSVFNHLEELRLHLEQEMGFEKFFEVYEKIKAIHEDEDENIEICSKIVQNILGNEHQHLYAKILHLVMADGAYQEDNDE
Conditions: at 0.1 µM.

For assay [13], the target named is T5, Serine/threonine-protein kinase Nek1 (Homo sapiens). The settings on record: at 1 µM.
The target of assay [14] is T6, Serine/threonine-protein kinase Nek2 (Homo sapiens) (UniProt P51955).
T6 sequence (whole entry): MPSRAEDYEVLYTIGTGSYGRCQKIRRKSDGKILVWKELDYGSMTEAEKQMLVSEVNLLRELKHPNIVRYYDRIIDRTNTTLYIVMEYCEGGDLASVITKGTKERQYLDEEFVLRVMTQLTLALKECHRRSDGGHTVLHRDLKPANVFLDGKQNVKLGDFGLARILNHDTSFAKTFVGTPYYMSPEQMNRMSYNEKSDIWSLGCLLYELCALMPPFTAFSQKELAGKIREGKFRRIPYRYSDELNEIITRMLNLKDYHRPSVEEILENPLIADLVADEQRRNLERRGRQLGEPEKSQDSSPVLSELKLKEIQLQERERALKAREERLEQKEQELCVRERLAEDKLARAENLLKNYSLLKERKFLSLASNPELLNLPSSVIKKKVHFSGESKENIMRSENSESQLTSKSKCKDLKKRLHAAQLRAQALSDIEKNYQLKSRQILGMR
The settings on record: at 0.1 µM.

The target of assay [15] is T6, Serine/threonine-protein kinase Nek2 (Homo sapiens). The settings on record: at 1 µM.
Assay [16] deals with Serine/threonine-protein kinase Nek6 (Homo sapiens) (UniProt Q9HC98). The settings on record: at 0.1 µM.
Chain of Serine/threonine-protein kinase Nek6 (Homo sapiens) (Q9HC98 whole entry): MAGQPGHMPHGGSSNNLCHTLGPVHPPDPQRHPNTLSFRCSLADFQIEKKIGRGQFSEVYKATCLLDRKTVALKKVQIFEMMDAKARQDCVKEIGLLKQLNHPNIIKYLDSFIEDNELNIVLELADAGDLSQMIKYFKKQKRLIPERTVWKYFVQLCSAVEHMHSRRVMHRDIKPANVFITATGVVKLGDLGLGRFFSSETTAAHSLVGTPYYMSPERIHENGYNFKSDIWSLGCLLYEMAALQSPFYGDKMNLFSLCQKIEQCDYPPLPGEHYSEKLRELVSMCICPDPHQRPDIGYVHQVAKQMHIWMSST
For assay [17] the target is unchanged. The settings on record: at 1 µM.
The target in assay [18] is Serine/threonine-protein kinase Nek7 (Homo sapiens) (UniProt Q8TDX7). Conditions: at 0.1 µM.
Chain of Serine/threonine-protein kinase Nek7 (Homo sapiens) (Q8TDX7 whole entry, looked up): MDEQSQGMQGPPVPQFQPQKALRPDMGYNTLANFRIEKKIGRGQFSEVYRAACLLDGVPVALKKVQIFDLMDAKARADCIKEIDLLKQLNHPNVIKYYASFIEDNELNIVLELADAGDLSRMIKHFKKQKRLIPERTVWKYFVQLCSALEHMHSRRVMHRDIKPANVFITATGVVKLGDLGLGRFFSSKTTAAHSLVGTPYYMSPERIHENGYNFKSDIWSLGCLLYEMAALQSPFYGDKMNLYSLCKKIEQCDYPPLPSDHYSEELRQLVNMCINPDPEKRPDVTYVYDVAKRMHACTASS
Assay [19] has the same target. The settings on record: at 1 µM.
The target of assay [20] is T7, Serine/threonine-protein kinase Nek9 (Homo sapiens) (UniProt Q8TD19).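 Also: reported value is the mean percent inhibition of NEK9.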
T7 sequence (whole entry): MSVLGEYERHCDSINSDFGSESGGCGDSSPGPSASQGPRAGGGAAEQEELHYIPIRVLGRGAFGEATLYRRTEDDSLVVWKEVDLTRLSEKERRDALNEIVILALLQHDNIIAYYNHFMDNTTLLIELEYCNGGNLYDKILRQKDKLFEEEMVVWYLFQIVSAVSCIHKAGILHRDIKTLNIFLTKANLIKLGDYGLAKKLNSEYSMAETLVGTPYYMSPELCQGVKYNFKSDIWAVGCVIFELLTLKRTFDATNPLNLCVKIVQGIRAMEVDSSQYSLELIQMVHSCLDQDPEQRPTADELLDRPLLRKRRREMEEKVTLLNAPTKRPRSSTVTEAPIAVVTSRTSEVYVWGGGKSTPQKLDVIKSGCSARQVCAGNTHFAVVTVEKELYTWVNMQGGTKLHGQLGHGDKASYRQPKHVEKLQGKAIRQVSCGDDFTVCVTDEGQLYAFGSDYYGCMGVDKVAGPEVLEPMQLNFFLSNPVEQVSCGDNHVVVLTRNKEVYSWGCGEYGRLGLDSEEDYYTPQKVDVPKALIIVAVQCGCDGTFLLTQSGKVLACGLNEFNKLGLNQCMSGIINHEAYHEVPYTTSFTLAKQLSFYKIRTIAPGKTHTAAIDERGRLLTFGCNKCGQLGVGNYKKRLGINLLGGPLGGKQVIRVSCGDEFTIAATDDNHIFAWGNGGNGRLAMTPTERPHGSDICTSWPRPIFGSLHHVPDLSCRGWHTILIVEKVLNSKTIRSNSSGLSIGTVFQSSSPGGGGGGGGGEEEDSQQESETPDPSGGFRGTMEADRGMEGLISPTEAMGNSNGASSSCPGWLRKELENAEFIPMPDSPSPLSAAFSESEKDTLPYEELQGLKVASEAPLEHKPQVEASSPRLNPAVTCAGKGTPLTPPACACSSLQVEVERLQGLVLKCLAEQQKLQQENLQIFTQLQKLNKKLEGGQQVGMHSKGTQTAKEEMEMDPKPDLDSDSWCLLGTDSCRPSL
The settings on record: at 0.1 µM.

Chain of Sphingosine kinase 1 (Homo sapiens) (Q9NYA1 whole entry): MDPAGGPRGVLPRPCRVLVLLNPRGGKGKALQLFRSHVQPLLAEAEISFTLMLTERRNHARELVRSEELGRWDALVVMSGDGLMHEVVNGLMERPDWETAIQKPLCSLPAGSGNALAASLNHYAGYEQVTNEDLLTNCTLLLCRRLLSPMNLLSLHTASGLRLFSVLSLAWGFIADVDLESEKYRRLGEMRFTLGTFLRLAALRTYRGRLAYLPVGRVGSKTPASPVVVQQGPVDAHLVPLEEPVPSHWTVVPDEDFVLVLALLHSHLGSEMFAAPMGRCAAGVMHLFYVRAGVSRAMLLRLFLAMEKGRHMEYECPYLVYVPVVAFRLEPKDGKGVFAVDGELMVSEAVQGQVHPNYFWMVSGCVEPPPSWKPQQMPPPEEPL

As for `COc1ccc(Nc2ncc(-c3ccccc3)o2)cc1OC`, the inhibition in [1] is 2.47%; in assay [2], -0.42%; in [3] it was -0.4%; in assay [4], 1.03%; in assay [5] it was 6.83%; in assay [6] it was 5.31%. In addition, the inhibition in [7] amounted to 3.86%; in assay [8], 3.33%; in assay [9], 4.83%; in assay [10] it was 2.76%; in assay [11] it was 4.37%; in [12], 0.52%. In addition, the inhibition in assay [13] is 5.19%; in assay [14] it was 0.8%; in [15], 2.25%; in [16], 0.31%; in [17] it was -2.42%; in [18], 1.23%. Also, the inhibition in assay [19] is 0.83%; in assay [20], -0.52%.

The term inhibition denotes the change of the read-out against control, counted positive when it falls.
